Measurements taken from PubChem BioAssay (EPA / NIEHS).
Results filed as inconclusive are left out. Calls of active or inactive are those of the source. The calls were made as follows, unless noted: active = hit-call score of the fitted dose curve at least 0.9, where 1 is the maximum; inactive = score below 0.9.

What was measured:
[1] = CCTE_Shafer_MEA_acute_spike_number: CCTE's Neural Acute Assay for Total Number of Spikes, Shafer Lab (AID 2284008)
In short: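 Primary rat cortical neurons on 16-electrode MEA wells; on DIV 13 or 15, 40-min baseline then 40-min recording with compound (0.03-40 uM) at 37 C. Spikes detected at 8x rms noise; percent change versus baseline, DMSO as negative control.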

[2] = CCTE_Shafer_MEA_acute_firing_rate_mean: CCTE's Neural Acute Assay for Mean Firing Rate, Shafer Lab (AID 2284009);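 also: analyzed for loss of signal so actives lower firing rate relative to DMSO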
In short: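 Rat primary cortical neurons on 48-well MEA plates, dosed at 0.03-40 uM on DIV 13 or 15; 40 min spontaneous activity recorded at 37 C before and after compound. Spike rate per electrode averaged per well, expressed as percent change from baseline.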

[3] = CCTE_Harrill_HTTr_CellCount_MCF7: CCTE's Cell Proliferation Assessment for the High-Throughput Transcriptomics (HTTr) Platform, Harrill Lab (AID 2284012; active = hit-call score of the fitted dose curve at least 0.9, where 1 is the maximum;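 also: cells exposed to compound for six hours; intended direction is loss of nuclei count meaning fewer cells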)
In short: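 MCF-7 cells were exposed for 6 h to an eight-point dilution series; Hoechst-labeled nuclei were counted by high content imaging. Curves were fitted bidirectionally against DMSO as negative control and baseline, with signal loss indicating reduced cell count.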

[4] = CCTE_Shafer_MEA_acute_burst_number: CCTE's Neural Acute Assay for Single-Electrode Bursts, Shafer Lab (AID 2284013)
In short: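 Primary rat cortical neurons on 16-electrode MEA wells, treated on DIV 13 or 15 with compound at 0.03-40 uM. Single-electrode burst count from 40-min recordings at 37 C before and after exposure; percent change from baseline per well, DMSO negative control.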

[5] = CCTE_Shafer_MEA_acute_burst_duration_mean: CCTE's Neural Acute Assay for Mean Burst Duration, Shafer Lab (AID 2284014);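 also: hits are decreases in mean burst duration relative to DMSO controls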
In short: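 Rat primary cortical neurons on 48-well MEA, treated at DIV 13 or 15 with 0.03-40 uM in at least 3 wells. Value is percent change in mean burst duration, comparing 40 min recordings at 37 C before and during exposure.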

[6] = CCTE_Shafer_MEA_acute_per_burst_spike_number_mean: CCTE's Neural Acute Assay for Average Number of Spikes Per Burst, Shafer Lab (AID 2284015);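 also: hits are decreases in mean spikes per burst versus baseline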
In short: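 Percent change in mean spikes per single-electrode burst is compared between a 40 min baseline and a 40 min recording with compound (0.03-40 uM). Cultures were rat cortical neurons on MEA plates at DIV 13 or 15, recorded at 37 C, with DMSO as the negative control.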

[7] = CCTE_Shafer_MEA_acute_interburst_interval_mean: CCTE's Neural Acute Assay for Mean Interburst Interval, Shafer Lab (AID 2284016);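 also: percent change of mean interburst interval versus each well's own pre-dose baseline; curves fitted for decrease in interburst interval relative to DMSO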
In short: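 Percent change in mean single-electrode interburst interval was calculated per well from 40 min recordings before and after compound (0.03-40 uM). Recordings were made at 37 C on rat cortical cultures at DIV 13 or 15, with spikes detected at 8x rms threshold.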

[8] = CCTE_Shafer_MEA_acute_burst_percentage_mean: CCTE's Neural Acute Assay for Percentage of Spikes in a Burst, Shafer Lab (AID 2284017)
In short: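 Well-level mean burst percentage from a 40-min recording after compound (0.03-40 uM) expressed as percent change from a 40-min baseline at 37C. Cultures: primary rat cortical neurons on MEA, dosed on DIV 13 or 15; fitted downward relative to DMSO.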

[9] = CCTE_Shafer_MEA_acute_burst_percentage_std: CCTE's Neural Acute Assay for Standard Deviation of Burst Percentage, Shafer Lab (AID 2284018);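 also: fitted in the negative direction so actives lower burst percentage SD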
In short: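 Rat primary cortical neurons on 48-well MEAs, DIV 13 or 15, 37 C. 40-min baseline then 40-min recording with compound (0.03-40 uM); well-level SD of per-electrode burst spike percentage, expressed as percent change from baseline.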

[10] = CCTE_Shafer_MEA_acute_per_network_burst_spike_number_mean: CCTE's Neural Acute Assay for Average Number of Spikes in a Network Burst, Shafer Lab (AID 2284019);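 also: curve fitted for loss of signal so actives reduce spikes per network burst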
In short: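 Rat primary cortical neurons on 48-well MEA at DIV 13 or 15, 37 C; compounds 0.03-40 uM, at least three wells each. 40-min baseline then 40-min exposure recording; percent change in mean spikes per network burst.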

[11] = CCTE_Shafer_MEA_acute_per_network_burst_spike_number_std: CCTE's Neural Acute Assay for Standard Deviation of Number of Spikes in a Network Burst, Shafer Lab (AID 2284020);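 also: fitted for decrease in spike-number SD versus DMSO so actives lower it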
In short: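 Rat primary cortical neurons on 48-well MEA (16 electrodes/well), treated DIV 13 or 15 at 0.03-40 uM, ≥3 wells per compound. 40 min recordings at 37 C before and after dosing; value is percent change in network-burst spike-number SD, negative direction vs DMSO.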

[12] = CCTE_Shafer_MEA_acute_per_network_burst_electrodes_number_mean: CCTE's Neural Acute Assay for Mean Number of Electrodes in a Network Burst, Shafer Lab (AID 2284021);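 also: curves fitted for decreases only so hits reduce electrodes per burst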
In short: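 Rat primary cortical neurons on 16-electrode MEA wells were recorded 40 min at baseline on DIV 13 or 15, then 40 min after compound (0.03-40 uM), at 37 C. Value is percent change per well, fitted in loss direction versus DMSO.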

[13] = CCTE_Shafer_MEA_acute_network_burst_percentage: CCTE's Neural Acute Assay for Percentage of Network Bursts, Shafer Lab (AID 2284022);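 also: curves fitted for loss so actives lower network burst percentage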
In short: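 Primary rat cortical neurons on 16-electrode MEA wells, treated on DIV 13 or 15 with compound (0.03-40 uM); 40-min baseline and 40-min post-exposure recordings at 37 C. Value is percent change in spikes within network bursts versus baseline, DMSO negative control.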

[14] = CCTE_Shafer_MEA_acute_cross_correlation_area: CCTE's Neural Acute Assay for Area of Cross Correlation, Shafer Lab (AID 2284024);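 also: area under pooled inter-electrode spike cross-correlation near zero lag as percent change from own baseline; curves fitted for loss of cross-correlation area so actives lower synchrony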
In short: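 Primary rat cortical neurons on 48-well MEA plates (16 electrodes/well) were recorded 40 min at baseline on DIV 13 or 15, then 40 min with compound (0.03-40 uM) at 37 C; cross-correlation area expressed as percent change from baseline.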

[15] = CCTE_Shafer_MEA_acute_cross_correlation_HWHM: CCTE's Neural Acute Assay for Cross Correlation at Half Width at Half Maximum, Shafer Lab (AID 2284026);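 also: spontaneous network firing of rat primary cortical neurons on multiwell microelectrode arrays; percent change per well from pre-dose baseline in spike cross-correlogram half width; hits are a decrease in cross-correlogram half width relative to DMSO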
In short: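 Primary rat cortical neurons on 16-electrode MEA wells; 40-min baseline on DIV 13 or 15, then 40-min recording with compound (0.03-40 uM) at 37 C. HWHM of spike cross-correlogram expressed as percent change from baseline per well, DMSO reference.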

[16] = CCTE_Shafer_MEA_acute_synchrony_index: CCTE's Neural Acute Assay for Synchrony, Shafer Lab (AID 2284027);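 also: network synchrony index of spontaneous spiking in primary rat cortical neurons on MEAs; fitted for loss of signal so actives lower synchrony relative to DMSO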
In short: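 Primary rat cortical neurons on 16-electrode MEA wells were recorded 40 min at baseline (DIV 13 or 15) and 40 min after compound (0.03-40 uM) at 37 C. Synchrony index (0-1) expressed as percent change from baseline, versus DMSO.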

[17] = CCTE_Shafer_MEA_dev_firing_rate_mean: CCTE's Neural Network Formation Assay for Mean Firing Rate, Shafer Lab (AID 2284031)
In short: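 Primary rat cortical neurons on 48-well, 16-electrode MEAs (PEI-coated, laminin at plating), exposed from day 0 with compound renewed at DIV 5 and 9. Spikes recorded DIV 5, 7, 9, 12; well-mean firing rate collapsed to trapezoidal AUC, loss-of-signal vs DMSO.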

[18] = CCTE_Shafer_MEA_dev_per_burst_spike_percent: CCTE's Neural Network Formation Assay for Percent of Spikes in a Burst, Shafer Lab (AID 2284032);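 also: fitted as a decrease in burst spike percentage below DMSO baseline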
In short: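 Rat primary cortical neurons on 16-electrode MEA wells, dosed from plating day 0 for 12 days with renewal on DIV 5 and 9; spikes-in-bursts percentage averaged over bursting electrodes, collapsed as AUC across days 5, 7, 9, 12; loss direction versus DMSO.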

[19] = CCTE_Shafer_MEA_dev_active_electrodes_number: CCTE's Neural Network Formation Assay for Number of Active Electrodes, Shafer Lab (AID 2284040; active = hit-call score of the fitted dose curve at least 0.9, where 1 is the maximum;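 also: potency for loss of active electrodes versus DMSO so lower counts are hits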)
In short: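 Rat cortical primary cultures, 1.5 x 10^5 cells/well, PEI-coated MEA, laminin drop. Continuous exposure DIV 0–12; full media/compound change DIV 5, 9. Readout: electrodes with mean firing ≥5 spikes/min; AUC across days; loss vs DMSO.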

[20] = CCTE_Shafer_MEA_dev_burst_rate: CCTE's Neural Network Formation Assay for Burst Rate, Shafer Lab (AID 2284042)
In short: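 Exposure ran continuously over 12 days of network development in rat cortical cultures, with compound refreshed during full media changes on DIV 5 and 9. Single-electrode bursts per recording time, well-mean over active electrodes, trapezoidal AUC across days 5–12, fitted downward relative to DMSO.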

[21] = CCTE_Shafer_MEA_dev_bursting_electrodes_number: CCTE's Neural Network Formation Assay for Number of Bursting Electrodes, Shafer Lab (AID 2284043; active = hit-call score of the fitted dose curve at least 0.9, where 1 is the maximum;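 also: potency is for loss of bursting electrodes relative to DMSO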)
In short: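 Primary rat cortical neurons plated on 16-electrode MEA wells, exposed from day 0 with compound renewed at DIV 5 and 9. Electrodes bursting ≥1 burst per 2 min counted on days 5, 7, 9 and 12; trapezoidal AUC across days, fitted for loss versus DMSO.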

[22] = CCTE_Shafer_MEA_dev_per_burst_interspike_interval: CCTE's Neural Network Formation Assay for Burst Interspike Interval, Shafer Lab (AID 2284044);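 also: mean spike spacing inside bursts as AUC over recordings on days 5 7 9 12; potency for a decrease of within-burst interspike interval below DMSO level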
In short: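 Rat cortical primary cultures, 16 electrodes/well; compound from plating, renewed with full media change DIV 5 and 9. Spikes via adaptive detector; per-burst ISI well-mean over active bursting electrodes; AUC of DIV 5/7/9/12 recordings; loss-direction fit vs DMSO.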

[23] = CCTE_Shafer_MEA_dev_burst_duration_mean: CCTE's Neural Network Formation Assay for Mean Burst Duration, Shafer Lab (AID 2284045)
In short: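 Primary rat cortical neurons on 48-well 16-electrode MEA plates, exposed from day 0 with renewal at DIV 5 and 9; spontaneous activity recorded on days 5, 7, 9, 12. Well-mean burst duration across bursting electrodes, collapsed as trapezoidal AUC; DMSO baseline.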

[24] = CCTE_Shafer_MEA_dev_interburst_interval_mean: CCTE's Neural Network Formation Assay for Mean Interburst Interval, Shafer Lab (AID 2284046);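 also: well-mean interburst interval of bursting electrodes as AUC over four recording days; curve fitted for decrease in interburst interval relative to DMSO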
In short: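 Primary rat cortical neurons on PEI-coated 48-well MEA plates (laminin added with cells at plating) (16 electrodes/well), exposed from plating day 0 with renewal at DIV 5 and 9. Mean inter-burst interval averaged over bursting electrodes, AUC across days 5, 7, 9, 12; DMSO baseline.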

[25] = CCTE_Shafer_MEA_dev_inter_network_spike_interval_mean: CCTE's Neural Network Formation Assay for Mean Inter-network Spike Interval, Shafer Lab (AID 2284047)
In short: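 Mean time between consecutive network-spike peaks, recorded extracellularly (adaptive spike detection) on DIV 5, 7, 9 and 12, summarized as trapezoidal AUC. Rat cortical cultures on MEAs dosed continuously days 0–12, re-dosed at feeds; loss-of-signal fit relative to DMSO.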

[26] = CCTE_Shafer_MEA_dev_network_spike_number: CCTE's Neural Network Formation Assay for Number of Network Spikes, Shafer Lab (AID 2284048)
In short: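 Primary rat cortical neurons on PEI/laminin 48-well MEA plates, dosed from plating day 0 for 12 days, renewed at DIV 5 and 9. Network spike counts recorded DIV 5, 7, 9, 12, collapsed as trapezoidal AUC; DMSO baseline.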

[27] = CCTE_Shafer_MEA_dev_network_spike_peak: CCTE's Neural Network Formation Assay for Mean Number of Electrodes in Network Spike, Shafer Lab (AID 2284049);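 also: fitted for loss of signal meaning fewer electrodes in network spikes than DMSO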
In short: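 Network-spike peak electrode count from recordings on days 5, 7, 9 and 12 was combined as trapezoidal area under the curve. Rat cortical cultures were treated continuously from plating, with compound renewed at each feed (DIV 5, 9); fits versus DMSO.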

[28] = CCTE_Shafer_MEA_dev_spike_duration_mean: CCTE's Neural Network Formation Assay for Mean Spike Duration, Shafer Lab (AID 2284051);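 also: mean network spike duration pooled as area under curve over DIV 5 to 12 recordings; potency for a decrease in mean network spike duration versus DMSO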
In short: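 Spontaneous activity was recorded on days 5, 7, 9 and 12 from rat cortical cultures grown on microelectrode arrays and dosed continuously from day 0, with media and compound renewed after the DIV 5 and 9 recordings. Network-spike duration was collapsed by area under the curve.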

[29] = CCTE_Shafer_MEA_dev_per_network_spike_spike_number_mean: CCTE's Neural Network Formation Assay for Mean Number of Spikes in a Network Spike, Shafer Lab (AID 2284053);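 also: fitted as decrease in spikes per network spike relative to DMSO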
In short: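 Mean spike count within each network spike, taken in a 0.05 s window at its peak, was recorded on days 5, 7, 9 and 12 and integrated as trapezoidal area under the curve. Rat cortical cultures on MEA plates received continuous compound from day 0, refreshed at medium changes on DIV 5 and 9.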

[30] = CCTE_Shafer_MEA_dev_per_network_spike_spike_percent: CCTE's Neural Network Formation Assay for Percent of Spikes in a Network Spike, Shafer Lab (AID 2284054)
In short: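 Rat primary cortical neurons were grown on 48-well MEA plates (16 electrodes/well), exposed from plating day 0 through day 12, with treatment renewed on DIV 5 and 9. Percent of spikes within 0.05 s network-spike peaks was measured, summarised as AUC across days 5, 7, 9, 12.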

[31] = CCTE_Shafer_MEA_dev_LDH: CCTE's Lactate Dehydrogenase Assay for Cytotoxicity in the Neural Network Formation Assay, Shafer Lab (AID 2284068; active = hit-call score of the fitted dose curve at least 0.9, where 1 is the maximum;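 also: exposure for twelve days from plating with re-dosing on DIV 5 and 9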)
In short: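 Primary rat cortical neurons were cultured on PEI-coated MEA plates and exposed from plating through day 12, with compound renewed at medium changes on DIV 5 and 9. LDH activity was read spectrophotometrically; loss of signal versus DMSO indicates reduced viability.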

[32] = CCTE_Shafer_MEA_dev_AB: CCTE's Alamar Blue Assay for Cytotoxicity in the Neural Network Formation Assay, Shafer Lab (AID 2284083; active = hit-call score of the fitted dose curve at least 0.9, where 1 is the maximum;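 also: resazurin reduction fluorescence as viability of cultured neurons; twelve days of exposure from plating with re-dosing on DIV 5 and 9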)
In short: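 Resazurin fluorescence, relative to DMSO, gauges viability after twelve days of exposure that began at plating of rat cortical neurons (1.5 x 10^5 cells/well, 48-well MEA); treatment renewed with full medium exchange on DIV 5 and 9.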

Measured: AC50

O=C1CC2(CCCC2)CC(=O)N1CCCCN1CCN(c2ncccn2)CC1
inactive: [1] | [2] | [3] | [4] | [5] | [6] | [7] | [8] | [9] | [11] | [13] | [14] | [15] | [16] | [17] | [20] | [23] | [24] | [25] | [26] | [30] | [31]
active: [10] 1.01 µM | [12] 2.98 µM | [18] 15 µM | [19] 9.97 µM | [21] 15 µM | [22] 2.98 µM | [27] 15 µM | [28] 15 µM | [29] 21.6 µM | [32] 15 µM
